Screens as filed in PubChem BioAssay.
A selection: hits, their analogues and other compounds. The true share with any hit is near 1.1%.
SRC2 inh: inhibits human steroid receptor coactivator 2. Q15596. HEK293 GAL4-SRC2 luciferase reporter, luminescence. inhibition, % at 9 µM. 370,000 compounds, 0.17% hits. AID 651957;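 active = inhibition above the mean inhibition of all tested compounds plus 3 SD, set per campaign, cut at about 52% in these data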;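 note: 0% = DMSO treated cells and 100% = cells given Gossypol at 36 µM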
NR5A2 inv ag: inverse agonists of human LRH-1 (NR5A2) | AID 602396 | O00482 | HEK293T StAR-luciferase reporter, LRH-1 transfected, 24 h | inhibition, % at 3.6 µM | 360,000 compounds, 0.13% hits;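 active = inhibition above the mean inhibition of all tested compounds plus 3 SD, cut at about 73% in these data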;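 note: 0% = DMSO wells and 100% = reporter-only cells lacking LRH-1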
Target sequence (O00482 whole entry, looked up): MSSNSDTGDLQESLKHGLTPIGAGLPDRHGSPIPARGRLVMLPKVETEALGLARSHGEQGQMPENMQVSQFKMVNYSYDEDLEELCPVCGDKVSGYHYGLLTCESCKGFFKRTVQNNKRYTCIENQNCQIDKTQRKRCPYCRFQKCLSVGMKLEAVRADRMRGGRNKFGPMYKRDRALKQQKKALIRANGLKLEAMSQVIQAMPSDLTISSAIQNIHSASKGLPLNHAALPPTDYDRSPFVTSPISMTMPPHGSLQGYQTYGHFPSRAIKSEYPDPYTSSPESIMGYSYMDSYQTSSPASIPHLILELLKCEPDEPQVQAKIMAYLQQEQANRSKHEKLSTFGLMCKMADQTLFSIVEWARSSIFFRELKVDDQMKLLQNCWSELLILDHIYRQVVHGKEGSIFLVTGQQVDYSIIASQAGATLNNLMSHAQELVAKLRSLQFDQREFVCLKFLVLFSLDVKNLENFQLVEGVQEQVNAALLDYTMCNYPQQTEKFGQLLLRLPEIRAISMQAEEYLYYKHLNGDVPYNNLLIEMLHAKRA
NCOA1 inh: inhibitors of human steroid receptor coactivator 1 (SRC1); HEK293 GAL4-SRC1 luciferase reporter, luminescence; inhibition, % at 3.6 µM; 360,000 compounds, 0.12% hits;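 active = inhibition above the campaign mean plus 3 SD, with each screening campaign given its own cutoff, cut at about 60% in these data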;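 note: 0% = DMSO treated cells and 100% = gossypol at 36 µM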
NR2F2 inh: NR2F2 (human) inhibition, primary screen. inhibition, % at 8.6 µM. HEK293T NGFI-A luciferase reporter, luminescence. 370,000 compounds, 0.7% hits. P24468;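 active = inhibition above a per-plate cutoff, mean inhibition of test wells between control levels plus 3 SD, cut at about 38% in these data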;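 note: cells cotransfected with COUP-TFII expression vector driving the NGFI-A reporter; 0% = median of COUP-TF2 test wells and 100% = reporter-only cells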
GalR3 antagonist: human GalR3 antagonism; O60755; 360,000 compounds, 0.44% hits; HEK293 GalR3-CNG cAMP membrane potential fluorescence; galR3 body fused to GalR1 C-terminus; inhibition, % at 3 µM;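 active = inhibition above the screen-wide average plus 3 SD, cut at about 13% in these data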;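 note: forskolin and galanin both at EC90 stimulate the cells; cAMP rise reported by CNG channel membrane potential dye signal; 0% = forskolin plus galanin with DMSO and 100% = forskolin alone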
SRC3 inh: inhibits human SRC3 coactivator; Q9Y6Q9; HEK293 GAL4-SRC3 luciferase reporter, luminescence; inhibition, % at 3.6 µM; 360,000 compounds, 0.17% hits; AID 588352;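 active = inhibition above a per-campaign cutoff, the mean of all compounds plus 3 SD, cut at about 60% in these data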;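 note: 0% = DMSO-treated cells and 100% = gossypol-treated cells at 36 µM; higher means less SRC3-driven luciferase light from the GAL4 reporter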
Gal4-VP16 ctr: counter-screen for COUP-TFII antagonists: inhibitors of VP16 | shares compounds with NR2F2 inh | inhibition, % at 8.5 µM | 2,500 compounds, 25% hits | HEK293 Gal4-VP16 luciferase reporter, luminescence; in the data active = inhibition above about 13%
COUP-TFII conf: confirmation of human COUP-TFII (NR2F2) inhibitors; 2,500 compounds, 45% hits; inhibition, % at 8.5 µM; AID 687008; HEK293 NGFI-A luciferase reporter, luminescence; shares compounds with NR2F2 inh;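 active = mean inhibition over three repeats above a set limit taken from the earlier primary screen, cut at about 38% in these data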;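 note: 100% = cells given the luciferase reporter alone without the COUP-TF2 vector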
The depositor's hits bear a star; . = no result shown.

SMILES | SRC2 inh | NR5A2 inv ag | NCOA1 inh | NR2F2 inh | GalR3 antagonist | SRC3 inh | Gal4-VP16 ctr | COUP-TFII conf
CN1[C@H](Cc2ccccc2)COc2cc(N3CCSCC3)ccc2S1(=O)=O | 5 | . | . | 27 | . | . | . | .
CCS(=O)(=O)c1ncc(Cl)c(C(=O)Nc2ccc(S(=O)(=O)N3CCC(C)CC3)cc2)n1 | 51 | -27 | -53 | 48* | -10 | -24 | 76* | 63*
Nc1ncnc2c1ncn2[C@@H]1O[C@H](C(=O)N[C@@H](CO)c2ccccc2)[C@@H](O)[C@H]1O | 9 | 13 | 13 | -27 | -6 | 15 | . | .
Cc1cc2nc(C3CCCN(C(=S)Nc4ccccc4)C3)[nH]c2cc1C (stereo not drawn) | 21 | 10 | 8 | 49* | -9 | 8 | -8 | 9
COc1ccc(C(=O)O/N=C(\N)c2ccccn2)cc1 | 42 | -22 | -33 | 48* | 2 | -38 | -168 | -104
CN(C)S(=O)(=O)N1CCc2ccc(NC(=O)c3ccc(C(F)(F)F)cc3)cc2C1 | -25 | 14 | 7 | 56* | 11 | -17 | -47 | 29
COc1ccc2nc(NC(=O)C3CCN(S(=O)(=O)c4cccc5nsnc45)CC3)sc2c1 | 49 | 14 | -1 | 78* | -4 | 18 | 5 | 51*
CC(C)C[C@@H](CN1CCCC1CN1C(=S)NC[C@@H]1Cc1ccccc1)N1C[C@H](Cc2ccccc2)N(CCc2ccccc2)C1=S (stereo partly drawn) | 10 | 7 | . | 27 | -2 | . | . | .
Cc1ccc(C(=O)N/C(=C\c2cccs2)C(=O)N2CCN(C)CC2)cc1C | -1 | 5 | -8 | -6 | -1 | -4 | . | .
Cc1ccc2nc(-c3ccc(NC(=O)C(C)Sc4nncs4)cc3)sc2c1 (stereo not drawn) | -15 | -150 | -95 | -2 | -2 | -81 | . | .
CCCCCCCNC(=O)CC(NS(=O)(=O)c1ccc(NC(C)=O)cc1)C(C)C (stereo not drawn) | -13 | 7 | 13 | 1 | -10 | 2 | . | .
CCOc1ccc(N/C(SCc2cccc([N+](=O)[O-])c2)=C(/C#N)C(N)=O)cc1 | 5 | 9 | 7 | 21 | 1 | 15 | . | .
CN1C(=O)C2(C(C#N)=C(N)N(c3cc(Cl)cc(Cl)c3)C3=C2C(=O)CCC3)c2ccccc21 (stereo not drawn) | 7 | 9 | 6 | 43* | -4 | 33 | -16 | 26
Cc1ccc(S(=O)(=O)CC2CSc3nc4ccccc4n32)cc1 (stereo not drawn) | 16 | 48 | 26 | 67* | -11 | 25 | 9 | 64*
CN(CC(=O)Nc1cccc(S(=O)(=O)N2CCCC2)c1)CC(=O)Nc1ccc(Cl)c(C(F)(F)F)c1 | 11 | 17 | 24 | 42* | -2 | 5 | 3 | 11
COC(=O)c1sccc1NC(=S)N1CCN(c2cccc(C)c2C)CC1 | -2 | 1 | -2 | 5 | -2 | -14 | . | .
COc1ccc(-c2c[n+]3c(n2-c2ccccc2)CCCCC3)cc1 | 10 | 40 | 36 | 33 | -2 | 33 | . | .
O=C(NS(=O)(=O)NC1CCCCC1)C1=C(N2CCCC2)COC1=O | 13 | -12 | -7 | 5 | 8 | -1 | . | .
COc1cccc(-c2csc3nc[nH]c(=O)c23)c1 | -16 | 3 | 3 | 4 | 1 | 11 | . | .
COc1ccc(C2C(C#N)=C(SCC(=O)Nc3ccc(C)cc3)NC3=C2C(=O)CC(C)(C)C3)cc1 (stereo not drawn) | -26 | 15 | 4 | 5 | -1 | 21 | . | .
COc1ccc(-c2csc3ncnc(NCCCO)c23)cc1 | 20 | 24 | 67* | 44* | -3 | 59 | 14* | 24
CCN(CC(=O)Nc1ccc(NC(C)=O)cc1)C(=O)c1ccc(COc2ccc(C(C)(C)C)cc2)cc1 | 20 | -57 | -12 | 51* | -7 | -19 | -13 | 38*
CCOc1ccc(N=Cc2ccc(N(C)C)cc2)c(O)c1 | . | -24 | -81 | . | . | -67 | . | .
CCOc1cc(/C=C2\CN(CC)C/C(=C\c3ccc(O)c(OCC)c3)C2=O)ccc1O | 10 | 46 | 51 | 79* | -6 | 43 | 48* | 72*
